Laboratory results taken from PubChem BioAssay (NCATS).
Values joined by “and” are separate entries in the source; they are usually repeats but may differ in a detail not shown here. Equal entries are not always repeated. Values without a mark were called inactive. Inconclusive results are not listed. Where a call stands in place of a potency, no number is given. Active and inactive are the calls of the source. Unless noted, the call rests on the fitted dose curve; in most records, active means well fitted curve in the direction sought with a large enough effect; inconclusive means small, poorly fitted or top-dose-only effect, or another doubt; inactive means no such curve, though single readings can be large; an effect the other way counts as inactive or inconclusive.

Legend:
[1] = Cell Viability - MRC5 (AID 434; calls by dose curve;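 further: potency means the concentration at half of the fitted maximal effect; cells exposed to compound for 40 hours at 37 °C; potency reflects cytotoxicity seen as loss of intracellular ATP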); settings: MRC5 lung fibroblast viability, qHTS
Method in brief: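 AC50 values come from Hill-equation fits of intracellular ATP loss, measured by CellTiter-Glo luminescence. Normal lung fibroblasts (MRC5) had 40 hr compound treatment at 37 C, normalized between DMSO and 100 uM tamoxifen.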

[2] = Cellular Toxicity (caspase-3) HepG2 (AID 654); settings: HepG2 caspase-3 activation, luminescence; series mostly up to 92.2 µM;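 further: cells exposed to compound for 16 hours before reading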
Method in brief: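 Luminescent Caspase-Glo 3/7 readout after 16 hr compound exposure of human hepatocellular carcinoma HepG2 cells at 37 °C; qHTS concentration-response, normalized DMSO = 0%, 100 uM tamoxifen = 100%; AC50 by standard Hill equation.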

[3] = Cellular Toxicity (caspase-3) HUV-EC-C (AID 656); settings: HUV-EC-C cells, caspase-3 activation (apoptosis); series mostly up to 92.2 µM
Method in brief: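 HUV-EC-C endothelial cells, 1000/well, were pre-incubated 5 hr at 37°C, then exposed to compounds for 16 hr at 37°C. Caspase-Glo 3/7 luminescence was read after 20 min at room temperature. AC50 came from Hill fits, normalized to DMSO and 100 uM tamoxifen.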

[4] = Cellular Toxicity (caspase-3) SHSY5Y (AID 657); settings: SH-SY5Y caspase-3 activation; series mostly up to 91.7 µM
Method in brief: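 SH-SY5Y human neuroblastoma cells (1500/well) were treated with compounds for 16 h at 37 °C, then Caspase-Glo 3/7 luminescence was read after 1 h at room temperature. Data normalized to DMSO and 10 uM staurosporine; AC50 from Hill fits.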

[5] = Cellular Toxicity (caspase-3) BJ (AID 658); settings: BJ fibroblasts, luminescence; Potency: caspase-3 activation; series mostly up to 91.7 µM
Method in brief: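 Caspase-Glo 3/7 luminescence, read 1 hr after reagent at room temperature, in normal BJ fibroblasts exposed 16 hours at 37 °C. AC50 values from Hill-equation concentration-response, scaled between DMSO basal and 10 uM staurosporine as 100%.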

[6] = Cellular Toxicity (caspase-3) MRC-5 (AID 659); settings: MRC-5 cells, luminescence, normalized: DMSO 0%, 10 µM staurosporine 100%; series mostly up to 91.7 µM
Method in brief: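 Luminescent Caspase-Glo 3/7 read-out (1 h, room temperature) after a 16 h, 37 °C compound exposure of MRC-5 lung fibroblasts at 1500 cells/well. Concentration-response AC50 from Hill equation; 0% DMSO, 100% 10 uM staurosporine.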

[7] = Cellular Toxicity (caspase-3) SK-N-SH (AID 661); settings: SK-N-SH caspase-3 activation, qHTS, DMSO as zero, staurosporine as full; series mostly up to 91.7 µM
Method in brief: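 Luminescent Caspase-Glo 3/7 read-out after 16 hr compound exposure of SK-N-SH neuroblastoma cells at 37 °C. Signal increase normalized to DMSO (basal) and 10 uM staurosporine (100%); AC50 from Hill equation fits of qHTS concentration-response data.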

[8] = Cellular Toxicity (caspase-3) H-4-II-E (AID 663); settings: H-4-II-E rat hepatoma; Potency: caspase-3 activation; series mostly up to 92.2 µM;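 further: cells exposed to compound for 16 hr before readout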
Method in brief: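 Caspase 3/7 activation measured by luminescent aminoluciferin substrate cleavage after 16 hr compound treatment of H-4-II-E cells in complete medium. Increase normalized between DMSO (basal) and 100 uM tamoxifen (100%); Hill-equation AC50 from concentration-response.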

[9] = Cellular Toxicity (caspase-3) Hek293 (AID 664); settings: HEK293 caspase-3 activation, DMSO = 0%, 100 µM tamoxifen = 100%; at 92.2 µM (top of the series);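 further: cells exposed to compound for 16 h at 37 °C before readout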
Method in brief: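 Luminescent Caspase-Glo 3/7 readout (aminoluciferin release) in HEK293 cells after 16 h compound treatment, 37 °C. Normalization: DMSO = basal, 100 uM tamoxifen = 100% stimulation. Concentration-response fitted with standard Hill equation for AC50.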

[10] = Cellular Toxicity (caspase-3) N2a (AID 665); settings: N2a cells, luminescence, normalized: DMSO 0%, 10 µM staurosporine 100%; series mostly up to 92.2 µM;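 further: compound exposure lasted 16 h at 37 °C before readout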
Method in brief: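 Luminescent Caspase-Glo 3/7 readout in N2a mouse neuroblastoma cells after 16 h compound exposure at 37 °C. Signal scaled to DMSO (basal) and 10 uM staurosporine (100%). Concentration-response fitted with Hill equation for AC50.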

[11] = Cellular Toxicity (caspase-3) Renal Proximal Tubule (AID 667); settings: renal proximal tubule cells, primary cells freshly taken from rat; Potency: caspase-3 activation; series mostly up to 91.7 µM;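 further: cells exposed to compound for 16 hours at 37 °C before detection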
Method in brief: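 Primary rat proximal tubule cells, 1000/well, 5 h plating at 37 °C, then compound 16 h at 37 °C. Caspase-Glo 3/7 reagent, 1 h RT, luminescence. Normalized to DMSO (basal) and 10 uM staurosporine (100%); Hill-fit AC50.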

[12] = MultiTox-Fluor Cytotoxicity Assay - LYMP1-001 - Dead Cells (AID 946); settings: LYMP1-001 lymphoblastoid cells, dead-cell protease fluorescence; series mostly up to 92.2 µM
Method in brief: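 Cytotoxicity as increased dead-cell protease fluorescence (bis-AAF-R110, 485/520 nm), read 60 min after MultiTox-Fluor reagent. Human lymphoblastoid line exposed 16 h; Hill-fitted AC50, with DMSO as 0% and 15 uM tetraoctylammonium bromide as 100%.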

[13] = MultiTox-Fluor Cytotoxicity Assay - LYMP1-003 - Live Cells (AID 962); settings: LYMP1-003 lymphoblastoid cells, MultiTox-Fluor live-cell protease fluorescence; series mostly up to 92.2 µM;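 further: cytotoxic hits lower the live-cell protease signal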
Method in brief: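 Readout: live-cell fluorescence (Ex/Em=405/510) from GF-AFC cleavage after 60 min MultiTox-Fluor reagent at room temperature. Lymphoblastoid LYMP1-003 cells, 16 hr compound treatment, 37 C. Concentration-response fitted to standard Hill equation for AC50.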

[14] = Cell Viability - LYMP1-003 - Assay at 24 hr (AID 963); settings: LYMP1-003 lymphoblastoid cell viability; series mostly up to 92.2 µM
Method in brief: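 CellTiter-Glo luminescence (intracellular ATP) read after 24 hr, 37 C compound exposure of 2500 LYMP1-003 human lymphoblastoid cells/well in complete medium; qHTS concentration series; AC50 via standard Hill equation.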

[15] = qHTS Assay for Identification of Small Molecule Inducers of Hypoxia Response (AID 2120; active means well fitted curve in the direction sought with a large enough effect in the signal ratio, with a control signal flat, not every such curve was filed as active; the % refers to the signal ratio; further: potency means the concentration at half of the fitted maximal effect); settings: hypoxia response reporter cells, beta-lactamase ratio readout; series mostly up to 104 µM
Method in brief: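 Read-out: CCF4 FRET emission ratio 460nm/530nm (excitation 405nm), converted to %Activity, with AC50 fitted across a compound titration. ME-180 cells carried an HRE-driven beta-lactamase reporter; compound exposure 17 h, 37 degrees C.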

[16] = target: Peroxisome proliferator-activated receptor alpha (Homo sapiens) (UniProt Q07869); assay: qHTS assay for small molecule agonists of the peroxisome proliferator-activated receptor alpha (PPARalpha) signaling pathway (AID 651778); settings: PathHunter PPARalpha complementation, chemiluminescence, 6 h; max response: hits give high values
Method in brief: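 Chemiluminescence from complemented enzyme reported PPARalpha activation in cells after 6 hr of compound treatment at 37 C. The detection reagent was incubated for 60 min at room temperature, and compounds were scored as agonists.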

[17] = qHTS assay for small molecule agonists of the antioxidant response element (ARE) signaling pathway measured by Nrf2-dependant transcriptional activity - cell viability counter screen (AID 720653; active means well fitted curve in the direction sought with a large enough effect in the repeat runs; an effect the other way counts as inactive or inconclusive); settings: ARE-bla HepG2 viability, CellTiter-Glo ATP luminescence, 16 h; max response: hits give low values
Method in brief: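 Cytotoxicity counter screen: intracellular ATP quantified by CellTiter-Glo luminescence in the same ARE-bla HepG2 plates, after 16 h compound exposure and a 2 h beta-lactamase substrate step.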

[18] = qHTS assay for cell viability of HEK293 cells (AID 743288); settings: ATP luminescence (CellTiter-Glo), 18 h; max response: hits give low values; further: nearly all actives have a fitted effect of over 50% in size
Method in brief: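 After 18 h compound exposure at 37 C, parental HEK293 cells (2,000/well) are lysed with CellTiter-Glo and luminescence is read following 30 min at room temperature.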

[19] = qHTS assay for cell viability of the p53RE-bla HCT-116 cell line (AID 743292); settings: p53RE-bla HCT-116 viability, ATP luminescence, 16 h; series mostly up to 95 µM; further: nearly all actives have a fitted effect of over 55% in size
Method in brief: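 Viability of compound-treated p53RE-bla HCT-116 cells is taken from ATP-dependent luciferase luminescence. Treatment lasts 16 h at 37 C after a 5 h settling period; detection follows 30 min at room temperature.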

[20] = Cellular Toxicity (caspase-3) Mesangial (AID 660); settings: mesangial cells, normalized: DMSO 0%, 100 µM tamoxifen 100%; series mostly up to 91.7 µM;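 further: combined caspase 3 and 7 activity read by Caspase-Glo luminescence; cells exposed to compound for 16 h before the caspase read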
Method in brief: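 Luminescent Caspase-Glo 3/7 readout (aminoluciferin substrate cleavage, 20 min RT) after 16 h compound exposure at 37 °C of normal human mesangial cells. Signal increase normalized between DMSO basal and 100 uM tamoxifen; Hill-equation AC50.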

Chain of Peroxisome proliferator-activated receptor alpha (Homo sapiens) (Q07869 whole entry, looked up): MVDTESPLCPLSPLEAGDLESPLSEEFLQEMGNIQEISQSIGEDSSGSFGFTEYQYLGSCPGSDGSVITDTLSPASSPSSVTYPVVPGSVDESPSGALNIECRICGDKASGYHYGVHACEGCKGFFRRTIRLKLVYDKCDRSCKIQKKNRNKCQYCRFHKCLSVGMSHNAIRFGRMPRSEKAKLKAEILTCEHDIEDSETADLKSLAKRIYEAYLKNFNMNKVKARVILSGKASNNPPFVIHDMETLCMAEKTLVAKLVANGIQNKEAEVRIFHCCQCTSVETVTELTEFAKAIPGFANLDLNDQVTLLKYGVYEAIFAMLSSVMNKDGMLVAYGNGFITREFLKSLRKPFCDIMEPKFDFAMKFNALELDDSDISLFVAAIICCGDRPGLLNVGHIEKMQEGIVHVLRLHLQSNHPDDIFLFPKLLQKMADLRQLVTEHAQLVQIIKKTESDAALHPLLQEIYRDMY

SMILES | Potency [1] [µM] | Potency [2] | Potency [3] | Potency [4] | Potency [5] | outcome [6] | outcome [7] | Potency [8] | caspase-3 activation [9] [%] | outcome [10] | Potency [11] | Potency [12] | Potency [13] | Potency [14] | Potency [15] | max response [16] | max response [17] | max response [18] | Potency [19] | outcome [20]
Nc1ccc(-c2ccc(N)c(O)c2)cc1O | > 92 | inactive | inactive | inactive | inactive | inactive | inactive | inactive | 0.00867 | inactive | inactive | inactive | inactive | inactive | inactive | -5.39% | 1.43% | -18.5% | inactive | –
O=c1[nH]ncc2ccccc12 | > 92 | inactive | inactive | inactive | inactive | inactive | inactive | inactive | -1.83 | inactive | inactive | inactive | inactive | inactive | inactive | -3.48% | 2.85% | 0.756% | inactive | inactive
Oc1ccc(O)c2c(O)cccc12 | > 92 | inactive | inactive | inactive | inactive | inactive | inactive | – | 18 | inactive | inactive | inactive | inactive | inactive | inactive | 5.73% | -23% | -5% | inactive | inactive
O=C(OCc1ccccc1)c1ccccc1O | > 92 | inactive | inactive | inactive | inactive | inactive | inactive | inactive | -1.91 | inactive | inactive | inactive | inactive | inactive | inactive | -2.61% and -0.719% | 4.39% and 10% | 9.47% and -5.04% | inactive | inactive
CCN(CC)c1ccc2c(C)cc(=O)oc2c1 | > 92 | inactive | inactive | inactive | inactive | inactive | inactive | inactive | 0.453 | inactive | inactive | inactive | inactive | inactive | 44.7 µM (active) | -3.98% | -2.1% | -1.15% | inactive | inactive
COc1ccc([N+](=O)[O-])cc1N | > 92 | inactive | inactive | inactive | inactive | inactive | inactive | inactive | -2.76 | inactive | inactive | inactive | inactive | inactive | inactive | -6.59% and -0.402% | -6.61% and -1.85% | -2.82% and -3.03% | inactive | inactive
C[Si](C)(C)Cl | > 92 | inactive | inactive | inactive | inactive | inactive | inactive | inactive | 1.84 | inactive | inactive | inactive | inactive | inactive | inactive | -1.44% | -8.15% | -4.36% | inactive | inactive
CCCC(=O)OC(=O)CCC | > 92 | inactive | inactive | inactive | inactive | inactive | inactive | inactive | 0.516 | inactive | inactive | inactive | inactive | inactive | inactive | -9.39% and -1.32% | -5.41% and 18.3% | -4.88% and -8.13% | inactive | inactive
c1c[nH]cn1 | > 92 | inactive | inactive | inactive | inactive | inactive | inactive | inactive | -0.608 | inactive | inactive | inactive | inactive | inactive | inactive | -0.778% | -2.06% | -0.708% | inactive | inactive
NC(=O)c1ccc([N+](=O)[O-])cc1 | > 92 | inactive | inactive | inactive | inactive | inactive | inactive | inactive | 0.417 | inactive | inactive | inactive | inactive | inactive | inactive | -2.18% | 5.8% | 4.95% | inactive | inactive
CCc1ccc(C(c2ccc(CC)cc2)C(Cl)Cl)cc1 | > 92 | inactive | inactive | inactive | inactive | inactive | inactive | inactive | 1.15 | inactive | inactive | inactive | inactive | inactive | inactive | -1.02% | -5.77% | -18.5% | inactive | inactive
CCCCNCC | > 92 | inactive | inactive | inactive | inactive | inactive | inactive | inactive | -0.76 | inactive | inactive | inactive | inactive | inactive | inactive | -6.73% | 3.95% | -3.61% | inactive | inactive
